Test results taken from the supplement of paper PMC10849652.
The full data set covers some 7,900 targets. This sample favours those with a hit. About 0.6% of all pairs of compound and target were hits. A number with no mark means an inactive call.

How the values were obtained:
Assay in all cases: log2 fold change, soluble protein after heating vs DMSO (PISA); higher = thermal stabilisation; K562 cells, 10 uM, 30 min; active = over 0.2 and 3.5 SD of the protein, either way, in both replicates (recomputed)
[1] = compound: CC[C@@H]1C(=O)N(C)c2cnc(Nc3ccc(C(=O)NC4CCN(C)CC4)cc3OC)nc2N1C1CCCC1
Summary of the method: (§1)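 Quantification of soluble protein used TMTpro 16plex LC-MS/MS, with channel sums equalised. Samples were the supernatant after 21,000xg for 90 min of pooled aliquots from K562 cells (2×10^6 cells/mL) treated with 10 μM compound for 30 min, heated for 3 min over 48°C-58°C, and extracted in PBS with 0.5% NP-40 at 4°C. Values, from duplicates, describe thermal stability against control samples on a log2 fold-change scale.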

volasertib = compound: CC[C@@H]1C(=O)N(C)c2cnc(Nc3ccc(C(=O)N[C@H]4CC[C@H](N5CCN(CC6CC6)CC5)CC4)cc3OC)nc2N1C(C)C [volasertib]
Summary of the method: as §1

[2] = compound: CC[C@H](C)N1C=C(C2=C(C=C(C=C21)C3=CN=C(C=C3)N4CCNCC4)C(=O)NCC5=C(C=C(NC5=O)C)C)C
Summary of the method: as §1

epoxomicin = compound: CC[C@H](C)[C@@H](C(=O)N[C@@H]([C@@H](C)O)C(=O)N[C@@H](CC(C)C)C(=O)[C@]1(CO1)C)NC(=O)[C@H]([C@@H](C)CC)N(C)C(=O)C [epoxomicin]
Summary of the method: as §1

[3] = compound: CCn1c(C(=O)N(C2CC2)C2CC2)cc2c3c(ncn3C)c(Nc3cc(C)n(C)n3)nc21
Summary of the method: as §1

[4] = compound: CCn1cc(-c2ccnc3[nH]c(-c4cccc(CN(C)C)c4)cc23)c(-c2ccc(NC(=O)N(C)C)cc2)n1
Summary of the method: as §1

[5] = compound: CN(C)CC(=O)Nc1ccc2[nH]c(=O)c3ccccc3c2c1
Summary of the method: as §1

rosiglitazone = compound: CN(CCOC1=CC=C(C=C1)C[C@H]2C(=O)NC(=O)S2)C3=CC=CC=N3 (racemic) [rosiglitazone]
Summary of the method: as §1

[6] = compound: CN1C2=C(C3=C1C(=O)N(N=C3)CC4=CC(=CC=C4)N)SC(=C2)S(=O)C
Summary of the method: as §1

[7] = compound: CN1CCC(CNc2ccc3ncc(-c4cccc(OC(F)(F)F)c4)n3n2)CC1
Summary of the method: as §1

saracatinib = compound: CN1CCN(CCOc2cc(OC3CCOCC3)c3c(Nc4c(Cl)ccc5c4OCO5)ncnc3c2)CC1 [saracatinib]
Summary of the method: as §1

sotrastaurin = compound: CN1CCN(c2nc(C3=C(c4c[nH]c5ccccc45)C(=O)NC3=O)c3ccccc3n2)CC1 [sotrastaurin]
Summary of the method: as §1

alvocidib = compound: CN1CC[C@H](c2c(O)cc(O)c3c(=O)cc(-c4ccccc4Cl)oc23)[C@H](O)C1 [alvocidib]
Summary of the method: as §1

Tubastatin A = compound: CN1CCc2c(c3ccccc3n2Cc2ccc(C(=O)NO)cc2)C1 [Tubastatin A]
Summary of the method: as §1

[8] = compound: CNC(=O)C1=CC=CC=C1NC2=NC(=NC=C2Cl)NC3=C(C=C(C=C3)N4CCOCC4)OC
Summary of the method: as §1

defactinib = compound: CNC(=O)c1ccc(Nc2ncc(C(F)(F)F)c(NCc3nccnc3N(C)S(C)(=O)=O)n2)cc1 [defactinib]
Summary of the method: as §1

rucaparib = compound: CNCc1ccc(-c2[nH]c3cc(F)cc4c3c2CCNC4=O)cc1 [rucaparib]
Summary of the method: as §1

[9] = compound: CNc1nc(-c2ccc3c(N)n[nH]c3c2)cc(N2C[C@@H](C(=O)NC3CCCCC3)CC[C@H]2C)n1
Summary of the method: as §1

encorafenib = compound: COC(=O)N[C@@H](C)CNc1nccc(-c2cn(C(C)C)nc2-c2cc(Cl)cc(NS(C)(=O)=O)c2F)n1 [encorafenib]
Summary of the method: as §1

[10] = compound: COC(=O)[C@H](CCSC)NC(=O)C1=C(C=C(C=C1)NC[C@H](CS)N)C2=CC=CC=C2
Summary of the method: as §1

Sequence of UniProt O15118 (O15118 whole entry, looked up): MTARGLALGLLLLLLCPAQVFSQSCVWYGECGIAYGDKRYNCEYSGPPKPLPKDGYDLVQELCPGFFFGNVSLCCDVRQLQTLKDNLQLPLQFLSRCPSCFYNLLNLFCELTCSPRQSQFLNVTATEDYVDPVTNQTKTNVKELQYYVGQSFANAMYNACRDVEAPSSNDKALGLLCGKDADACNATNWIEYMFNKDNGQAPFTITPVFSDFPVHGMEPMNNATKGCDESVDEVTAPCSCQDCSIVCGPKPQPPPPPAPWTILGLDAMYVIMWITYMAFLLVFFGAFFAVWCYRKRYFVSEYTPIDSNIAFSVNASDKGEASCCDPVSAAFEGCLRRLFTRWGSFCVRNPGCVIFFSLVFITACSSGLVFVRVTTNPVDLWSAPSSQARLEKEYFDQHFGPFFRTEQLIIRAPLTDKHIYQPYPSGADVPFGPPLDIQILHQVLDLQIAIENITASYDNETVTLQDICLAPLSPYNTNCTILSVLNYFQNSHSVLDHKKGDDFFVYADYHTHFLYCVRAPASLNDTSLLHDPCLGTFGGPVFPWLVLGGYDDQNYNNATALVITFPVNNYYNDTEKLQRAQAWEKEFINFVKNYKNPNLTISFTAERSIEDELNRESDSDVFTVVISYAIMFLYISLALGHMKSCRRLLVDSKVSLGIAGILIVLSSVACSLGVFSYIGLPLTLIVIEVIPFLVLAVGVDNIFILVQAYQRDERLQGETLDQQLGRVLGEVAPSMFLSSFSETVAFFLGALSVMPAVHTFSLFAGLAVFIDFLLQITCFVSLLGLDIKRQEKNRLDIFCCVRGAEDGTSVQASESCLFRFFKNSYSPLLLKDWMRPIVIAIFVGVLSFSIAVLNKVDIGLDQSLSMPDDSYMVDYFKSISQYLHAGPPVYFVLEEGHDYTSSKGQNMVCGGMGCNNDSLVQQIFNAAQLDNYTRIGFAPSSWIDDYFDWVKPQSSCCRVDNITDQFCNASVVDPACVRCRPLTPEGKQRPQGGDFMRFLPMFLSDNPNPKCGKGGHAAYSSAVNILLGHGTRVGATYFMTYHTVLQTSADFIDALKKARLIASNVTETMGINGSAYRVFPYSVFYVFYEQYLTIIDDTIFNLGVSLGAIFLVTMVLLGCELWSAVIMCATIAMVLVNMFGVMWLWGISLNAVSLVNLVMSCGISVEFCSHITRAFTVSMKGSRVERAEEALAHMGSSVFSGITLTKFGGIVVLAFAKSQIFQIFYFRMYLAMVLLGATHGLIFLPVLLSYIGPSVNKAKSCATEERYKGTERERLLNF
Sequence of UniProt P55209 (P55209 whole entry, looked up): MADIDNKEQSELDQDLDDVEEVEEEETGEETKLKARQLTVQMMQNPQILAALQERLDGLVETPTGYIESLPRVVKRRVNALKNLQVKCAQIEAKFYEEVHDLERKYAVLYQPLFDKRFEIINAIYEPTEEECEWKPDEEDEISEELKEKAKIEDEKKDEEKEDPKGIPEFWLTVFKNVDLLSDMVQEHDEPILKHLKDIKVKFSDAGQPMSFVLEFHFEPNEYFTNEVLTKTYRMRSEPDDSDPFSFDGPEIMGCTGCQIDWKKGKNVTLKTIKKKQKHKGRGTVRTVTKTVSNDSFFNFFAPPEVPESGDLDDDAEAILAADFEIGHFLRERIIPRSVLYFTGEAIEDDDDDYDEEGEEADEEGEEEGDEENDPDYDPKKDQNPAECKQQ
Sequence of UniProt Q13952 (Q13952 whole entry, looked up): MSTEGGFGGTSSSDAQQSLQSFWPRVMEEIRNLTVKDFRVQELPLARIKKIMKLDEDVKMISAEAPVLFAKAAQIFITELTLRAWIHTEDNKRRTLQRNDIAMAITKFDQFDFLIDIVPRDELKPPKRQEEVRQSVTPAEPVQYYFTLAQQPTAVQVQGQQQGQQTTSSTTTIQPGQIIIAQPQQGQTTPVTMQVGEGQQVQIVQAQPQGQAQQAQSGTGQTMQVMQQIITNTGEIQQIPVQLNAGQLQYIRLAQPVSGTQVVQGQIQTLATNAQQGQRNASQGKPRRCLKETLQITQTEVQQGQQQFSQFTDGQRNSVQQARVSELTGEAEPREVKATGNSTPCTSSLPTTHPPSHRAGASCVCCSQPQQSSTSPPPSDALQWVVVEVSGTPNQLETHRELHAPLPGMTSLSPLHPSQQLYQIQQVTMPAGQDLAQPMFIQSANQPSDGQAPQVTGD
Sequence of UniProt Q7Z3U7 (Q7Z3U7 whole entry, looked up): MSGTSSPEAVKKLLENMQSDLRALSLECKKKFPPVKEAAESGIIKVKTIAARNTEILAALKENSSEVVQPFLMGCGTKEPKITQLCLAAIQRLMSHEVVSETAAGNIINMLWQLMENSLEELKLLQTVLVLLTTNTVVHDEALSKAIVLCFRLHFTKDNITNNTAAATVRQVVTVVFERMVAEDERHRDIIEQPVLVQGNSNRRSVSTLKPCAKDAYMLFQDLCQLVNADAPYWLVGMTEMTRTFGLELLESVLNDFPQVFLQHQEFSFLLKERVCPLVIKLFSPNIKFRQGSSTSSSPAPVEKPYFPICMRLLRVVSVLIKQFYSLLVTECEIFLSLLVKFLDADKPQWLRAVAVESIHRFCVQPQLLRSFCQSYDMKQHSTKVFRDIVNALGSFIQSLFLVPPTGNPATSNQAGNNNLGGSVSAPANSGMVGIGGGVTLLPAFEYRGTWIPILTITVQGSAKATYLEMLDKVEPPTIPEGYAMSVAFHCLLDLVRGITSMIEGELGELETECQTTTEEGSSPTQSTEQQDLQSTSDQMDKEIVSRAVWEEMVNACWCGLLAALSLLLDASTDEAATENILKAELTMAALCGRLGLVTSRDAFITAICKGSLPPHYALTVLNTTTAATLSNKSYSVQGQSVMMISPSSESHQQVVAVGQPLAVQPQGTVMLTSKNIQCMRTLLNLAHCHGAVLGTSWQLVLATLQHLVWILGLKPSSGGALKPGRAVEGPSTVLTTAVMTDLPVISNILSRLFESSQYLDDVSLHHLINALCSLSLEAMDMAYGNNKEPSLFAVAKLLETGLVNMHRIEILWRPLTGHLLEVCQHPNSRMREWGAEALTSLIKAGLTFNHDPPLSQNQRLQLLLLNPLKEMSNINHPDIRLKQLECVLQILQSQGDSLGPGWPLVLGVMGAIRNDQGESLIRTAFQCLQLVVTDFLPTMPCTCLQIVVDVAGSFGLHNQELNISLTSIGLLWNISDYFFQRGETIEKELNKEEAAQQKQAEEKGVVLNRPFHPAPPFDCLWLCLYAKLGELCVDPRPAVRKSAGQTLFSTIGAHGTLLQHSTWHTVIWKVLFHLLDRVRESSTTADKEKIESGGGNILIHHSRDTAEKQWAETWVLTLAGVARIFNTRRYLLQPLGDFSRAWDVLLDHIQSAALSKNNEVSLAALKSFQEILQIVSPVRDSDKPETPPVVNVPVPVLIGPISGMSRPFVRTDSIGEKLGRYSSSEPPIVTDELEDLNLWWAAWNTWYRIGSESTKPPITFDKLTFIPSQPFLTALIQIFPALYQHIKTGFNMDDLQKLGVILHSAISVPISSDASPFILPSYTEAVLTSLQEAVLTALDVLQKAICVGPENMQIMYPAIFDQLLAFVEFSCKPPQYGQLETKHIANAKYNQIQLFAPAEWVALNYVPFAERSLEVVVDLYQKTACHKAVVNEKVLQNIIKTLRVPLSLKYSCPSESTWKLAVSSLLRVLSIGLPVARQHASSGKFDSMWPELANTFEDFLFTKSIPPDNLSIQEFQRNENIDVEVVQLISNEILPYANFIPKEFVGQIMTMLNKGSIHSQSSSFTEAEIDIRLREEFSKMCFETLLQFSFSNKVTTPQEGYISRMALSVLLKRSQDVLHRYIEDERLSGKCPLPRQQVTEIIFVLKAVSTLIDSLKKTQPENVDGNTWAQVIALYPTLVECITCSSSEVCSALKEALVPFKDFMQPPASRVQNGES
Sequence of UniProt Q9Y2A7 (Q9Y2A7 whole entry, looked up): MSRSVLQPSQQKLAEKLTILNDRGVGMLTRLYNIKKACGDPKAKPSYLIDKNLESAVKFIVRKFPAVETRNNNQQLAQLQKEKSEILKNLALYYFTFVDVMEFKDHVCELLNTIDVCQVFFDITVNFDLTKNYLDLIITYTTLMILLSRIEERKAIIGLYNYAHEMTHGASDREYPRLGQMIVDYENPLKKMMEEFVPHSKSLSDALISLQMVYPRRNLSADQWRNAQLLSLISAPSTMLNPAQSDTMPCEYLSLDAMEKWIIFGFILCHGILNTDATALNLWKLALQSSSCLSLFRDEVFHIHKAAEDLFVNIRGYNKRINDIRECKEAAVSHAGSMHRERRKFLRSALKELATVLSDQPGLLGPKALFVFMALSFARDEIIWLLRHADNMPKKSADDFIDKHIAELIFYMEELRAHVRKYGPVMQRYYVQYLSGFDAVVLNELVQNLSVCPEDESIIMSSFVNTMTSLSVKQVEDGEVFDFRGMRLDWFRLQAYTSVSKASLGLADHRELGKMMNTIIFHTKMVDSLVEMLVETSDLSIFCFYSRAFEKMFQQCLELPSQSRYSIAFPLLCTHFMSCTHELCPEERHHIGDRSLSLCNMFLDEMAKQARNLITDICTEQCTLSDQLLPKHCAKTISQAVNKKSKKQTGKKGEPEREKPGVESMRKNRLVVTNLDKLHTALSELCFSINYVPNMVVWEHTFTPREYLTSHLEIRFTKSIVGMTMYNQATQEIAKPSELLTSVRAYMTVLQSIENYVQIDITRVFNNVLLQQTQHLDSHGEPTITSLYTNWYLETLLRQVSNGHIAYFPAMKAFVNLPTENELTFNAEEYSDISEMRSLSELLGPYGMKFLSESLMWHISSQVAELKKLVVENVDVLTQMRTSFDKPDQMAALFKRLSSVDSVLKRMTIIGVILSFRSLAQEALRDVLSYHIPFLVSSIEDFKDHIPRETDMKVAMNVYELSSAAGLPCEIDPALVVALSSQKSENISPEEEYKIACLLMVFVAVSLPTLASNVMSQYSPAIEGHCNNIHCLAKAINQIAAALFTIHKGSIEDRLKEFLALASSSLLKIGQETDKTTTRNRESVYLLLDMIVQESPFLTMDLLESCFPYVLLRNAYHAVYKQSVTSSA

| Target | log2 fold change [1] | log2 fold change (volasertib) | log2 fold change [2] | log2 fold change (epoxomicin) | log2 fold change [3] | log2 fold change [4] | log2 fold change [5] | log2 fold change (rosiglitazone) | log2 fold change [6] | log2 fold change [7] | log2 fold change (saracatinib) | log2 fold change (sotrastaurin) | log2 fold change (alvocidib) | log2 fold change (Tubastatin A) | log2 fold change [8] | log2 fold change (defactinib) | log2 fold change (rucaparib) | log2 fold change [9] | log2 fold change (encorafenib) | log2 fold change [10] |
| --- | --- | --- | --- | --- | --- | --- | --- | --- | --- | --- | --- | --- | --- | --- | --- | --- | --- | --- | --- | --- |
| NPC1 (UniProt O15118) | -0.016 | -0.072 | -0.031 | -0.02 | 0.009 | 0.005 | -0.029 | -0.018 | 0.004 | 0.012 | 0.077 | 0.007 | 0.041 | -0.045 | 0.02 | 0.01 | -0.147 | -0.049 | -0.012 | -0.006 |
| NFYC (UniProt Q13952) | 0.012 | 0.015 | -0.021 | -0.001 | 0.006 | -0.015 | 0.041 | 0.059 | -0.063 | 0 | 0.011 | 0.012 | 0.054 | -0.021 | -0.022 | -0.022 | -0.041 | -0.019 | 0.005 | 0.005 |
| NAP1L1 (UniProt P55209) | -0.112 | -0.237 (active) | 0.005 | 0.048 | 0.007 | -0.008 | 0.013 | 0.014 | 0.003 | -0.038 | 0.042 | -0.039 | -0.045 | -0.008 | 0.053 | -0.008 | 0.039 | -0.084 | 0.048 | 0.023 |
| NRF1 isoform 4 (UniProt Q16656) | -0.173 | -0.501 (active) | 0.087 | 0.268 | -0.056 | 0.035 | 0.08 | 0.1 | -0.084 | 0.037 | 0.102 | -0.045 | -0.159 | 0.015 | -0.016 | -0.34 (active) | -0.11 | -0.061 | 0.036 | 0.015 |
| MIS12 (UniProt Q9H081) | -0.072 | -0.36 (active) | 0.012 | 0.026 | -0.034 | -0.007 | 0.055 | 0.04 | -0.107 | -0.039 | 0.04 | -0.014 | -0.145 | 0.031 | 0.002 | -0.143 | 0.021 | -0.006 | 0.021 | -0.052 |
| MRPS22 (UniProt P82650) | 0.007 | -0.05 | 0.125 | 0.004 | -0.03 | -0.068 | 0.004 | -0.006 | 0.084 | 0.103 | -0.098 | -0.122 | -0.051 | -0.006 | -0.038 | 0.058 | 0.143 | 0.169 | 0.064 | -0.051 |
| MON2 isoform 5 (UniProt Q7Z3U7) | -0.125 | -0.377 (active) | 0.06 | 0.023 | 0 | -0.028 | 0.031 | 0.062 | -0.064 | -0.158 | -0.089 | -0.001 | -0.056 | -0.005 | 0.02 | -0.011 | 0.01 | 0.044 | 0.026 | -0.025 |
| NCKAP1 isoform 2 (UniProt Q9Y2A7) | 0.002 | -0.25 (active) | 0.031 | 0.01 | -0.003 | -0.036 | 0.043 | 0.011 | -0.042 | -0.027 | 0.02 | -0.031 | -0.06 | 0.027 | 0.006 | -0.071 | -0.022 | 0.019 | 0 | -0.007 |
